Our source for the inhibition values is PubChem BioAssay.

The inhibition is the drop in the measured response relative to a control, in per cent.

The list shows a part of the results. Calls of active or inactive are those of the source. Rule as the data show it: active = inhibition above about 30%; inactive = the rest.

This assay deals with Sphingosine 1-phosphate receptor 4 (Homo sapiens) (UniProt O95977). The experiment in a line: blockers of human S1P4 signalling – cell-based, confirmation (AID 1524). Conditions: S1P4-expressing cell line, antagonist mode, reporter read-out; at 4.98 µM; stronger effect = higher value.
Sequence of Sphingosine 1-phosphate receptor 4 (Homo sapiens) (O95977 whole entry, looked up): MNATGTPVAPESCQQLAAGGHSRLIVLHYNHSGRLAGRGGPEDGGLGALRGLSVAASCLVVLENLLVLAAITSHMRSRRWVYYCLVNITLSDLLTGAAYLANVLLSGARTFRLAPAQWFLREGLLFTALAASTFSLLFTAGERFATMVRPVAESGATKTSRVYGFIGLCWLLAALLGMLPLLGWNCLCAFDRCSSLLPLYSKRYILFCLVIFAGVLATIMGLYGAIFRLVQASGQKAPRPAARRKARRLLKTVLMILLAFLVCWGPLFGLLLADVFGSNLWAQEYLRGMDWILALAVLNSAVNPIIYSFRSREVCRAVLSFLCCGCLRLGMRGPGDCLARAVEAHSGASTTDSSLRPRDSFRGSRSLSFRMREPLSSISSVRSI
`O=C(/C=C/c1ccc(Cl)c([N+](=O)[O-])c1)c1ccc(O)cc1`: the inhibition was 102% (active).

For the compound `Cc1cccc(NC(=O)c2ccc([N+](=O)[O-])o2)c1`, the inhibition is 79% (active).

Regarding `C[C@@H](NC(=O)OC(C)(C)C)c1nnc(S(=O)(=O)Cc2ccccc2)o1`, the inhibition is 83.4% (active).

Take `CC1CC(C)CN(S(=O)(=O)c2cccc(C(=O)N3C(=O)c4cccc(N)c4C3=O)c2)C1` (stereo not drawn): the inhibition was 32.3% (active).

Take `CC1CC2=C(CC1/C=N/NC(N)=S)C(C)(C)CCC2` (stereo not drawn): the inhibition was 67.8% (active).

`O=C(Nc1ccccc1)c1nnsc1S(=O)(=O)c1ccc(Cl)cc1`: the inhibition is 116% (active).

Turning to `Nc1nonc1-c1nc2ccccc2n1Cc1ccc(F)cc1`, the inhibition is 35.7% (active).

On to `O=C1C=C(c2ccc(Cl)cc2)C(=O)N1Nc1ccccc1`, for which the inhibition is 119% (active).
